Results taken from PubChem BioAssay (NCATS).
Values without a mark were called inactive. Records with an inconclusive call do not appear. The source made the active and inactive calls. Unless noted, calls follow the shape of the dose curve; as a rule, active = well fitted curve in either direction with a large enough effect (not every such curve was filed as active); inconclusive = small, poorly fitted or top-dose-only effect, or another doubt; inactive = flat fitted curve, though single readings scatter.

What was measured:
[1] = target: Lysosomal acid glucosylceramidase (Homo sapiens) (UniProt P04062); assay: Glucocerebrosidase-p2 (AID 348; in the data active = potency below about 10 µM; also: potency is read from the fitted curve at half-maximal effect); conditions: purified GBA, blue fluorogenic substrate, 40 min
In short: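 Normal human glucocerebrosidase (0.2 nM) with blue fluorogenic substrate (80 uM final) in citrate/phosphate pH 5.9 with 10mM sodium taurocholate, 0.01% tween-20; 40 min RT, NaOH/glycine stop; fluorescence Ex 365/Em 440; AC50 from a titration from 0.6 nM upwards.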

[2] = AP1 Signaling Pathway (AID 357); conditions: ME-180 AP-1-bla reporter, EGF-induced, beta-lactamase ratio, 5 h; at 7.69 µM (top of the series) unless noted;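 also: ME-180 reporter cells stimulated with EGF at its EC50 level; % is scaled to controls: 0 for no effect and ±100 for the full control effect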
In short: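 Beta-lactamase reporter under AP-1 response element, ME-180 background. Stimulus: EC50 EGF. Compound exposure 5 h, 37 °C. Detection: CCF4, 2.5 h RT, 460/530 nm. Values: AC50 from titration.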

[3] = target: Cytochrome P450 1A2 (Homo sapiens) (UniProt P05177); assay: p450-cyp1a2 (AID 410; calls by dose curve; also: potency is read from the fitted curve at half-maximal effect;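 as to activity change, negative = inhibition: -100% = full effect of reference inhibitor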); conditions: recombinant CYP1A2, luciferin-ME demethylation, luminescence; series mostly up to 11.4 µM
In short: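 20nM CYP1A2, 100uM Luciferin-ME (=Km), 100mM KPO4; cpd 10 min RT; +NADPH regen, 60 min RT; stop/detect 20 min; luminescence. Normalized to furafylline 57 uM = full inhibition.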

[4] = NFAT Signaling Pathway (AID 444); conditions: Jurkat NFAT-bla M1, carbachol, beta-lactamase ratio, 5 h; at 7.69 µM (top of the series) unless noted;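 also: carbachol stimulus at about its EC50 of 1 µM final; % is scaled to controls: 0 for no effect and ±100 for the full control effect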
In short: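 Jurkat cells carrying an NFAT-driven β-lactamase reporter and co-transfected muscarinic M1 receptor were treated with compound plus carbachol (1 uM final, an EC50 level) for 5 h at 37 °C. CCF4 loading followed for 1 h at RT; 460/530 nm ratio gave %activity.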

[5] = Stat Signaling Pathway (AID 446); conditions: ME-180 SIE beta-lactamase reporter, IL-6 stimulated, 5 h; at 7.69 µM (top of the series) unless noted;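 also: ME-180 cervical cancer cells given 40 pM IL-6 alongside compound; SIE-controlled beta-lactamase reporter measured as 460/530 nm FRET emission ratio; % is scaled to controls: 0 for no effect and ±100 for the full control effect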
In short: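 Normalization used AC90 stimulation (300 pM IL-6) and AC90 inhibition (125 nM pan-JAK inhibitor at 40 pM IL-6). The underlying signal is SIE-driven beta-lactamase in ME-180 cells after 5 h IL-6 exposure with compound.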

[6] = target: Glucocorticoid receptor (Homo sapiens) (UniProt P04150); assay: GR-GFP Redistribution (AID 450;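 active = compounds whose dose series gives a full or clear partial fitted curve of increased nuclear translocation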; also: potency is read from the fitted curve at half-maximal effect); conditions: U2OS GR-GFP nuclear translocation, laser cytometry, 2 h
[7] = target: Glucocorticoid receptor (Homo sapiens) (UniProt P04150); assay: GR-EFC Redistribution (AID 451; calls by dose curve; also: potency is read from the fitted curve at half-maximal effect); conditions: CHO-K1 GR-EFC translocation, beta-gal luminescence, 2 h
In short: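 CHO-K1 cells stably expressing nuclear-localized β-gal enzyme acceptor and GR fused C-terminally to the enzyme donor fragment; ligand-driven nuclear translocation restores β-gal by complementation. Compounds titrated up to 46 uM final, 2 h at 37 °C; luminescence read.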

[8] = target: Mitogen-activated protein kinase 10 (Mus musculus) (UniProt Q61831); assay: JNK3 AlphaScreen Assay (AID 530); conditions: JNK3 lysate, c-Jun phosphorylation; series mostly up to 57.1 µM;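 also: kinase came from lysate of stimulated human HepG2 cells; signal reports phosphorylation of biotinylated GST-cJun 1-79 at Ser73 with 10 µM ATP; % is scaled to controls: 0 for no effect and ±100 for the full control effect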
In short: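 Biotinylated GST-cJun(1-79) served as substrate for JNK3 in HepG2 lysates stimulated with IL-1beta and TNF-alpha. ATP was 10 uM final, pH 7.6. Ser73 phosphorylation was quantified by AlphaScreen (680 nm excitation).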

[9] = target: 3',5'-cyclic-AMP phosphodiesterase 4B (Homo sapiens) (UniProt Q07343); assay: qHTS Assay for Inhibitors of PDE-IV (AID 607; active = well fitted activation curve with a large enough effect in the main read-out, with a control signal flat, not every such curve was filed as active; also: % of control where 0% means no effect); conditions: HEK293 ACTOne CNG channel cells, membrane potential fluorescence; series mostly up to 22.9 µM
In short: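 HEK293 ACTOne cells with CNG channel (1000/well), endogenous PDE4; membrane potential dye, compounds up to 22.9 uM final. Fluorescence Ex 535/Em 590; RO 20-1724 (100 uM final) as reference.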

[10] = target: Cytochrome P450 2D6 (Homo sapiens) (UniProt P10635); assay: qHTS Assay for Inhibitors and Substrates of Cytochrome P450 2D6 (AID 891; active = well fitted inhibition curve with a large enough effect; also: nearly all actives have a fitted effect of over 60% in size; also: potency is read from the fitted curve at half-maximal effect); conditions: recombinant CYP2D6, luciferin-ME EGE luminescence; series mostly up to 11.4 µM
In short: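 Luminescent read-out of luciferin formed by 5 nM human CYP2D6 demethylating 30 uM Luciferin-ME EGE (Km level) over 60 min at room temperature after NADPH regeneration addition. Data normalized to full inhibition by 1.43 uM quinidine.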

[11] = target: Cytochrome P450 2C19 (Homo sapiens) (UniProt P33261); assay: qHTS Assay for Inhibitors and Substrates of Cytochrome P450 2C19 (AID 899; active = well fitted inhibition curve with a large enough effect; also: nearly all actives have a fitted effect of over 60% in size; also: potency is read from the fitted curve at half-maximal effect); conditions: recombinant CYP2C19, luciferin-H EGE luminescence; series mostly up to 11.4 µM
In short: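 Human CYP2C19 (5nM) with Luciferin-H EGE at 10uM (its KM) in 50mM KPO4 was preincubated with compound for 10 min at 37C. NADPH regeneration started a 60 min 37C reaction. Luciferin was read by luminescence, normalized to 57uM ketoconazole.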

[12] = qHTS Assay for Identification of Small Molecule Agonists for Hypoxia Response Element Signaling Pathway (AID 914; active = well fitted activation curve with a large enough effect in the signal ratio, with a control signal flat, not every such curve was filed as active; the % refers to the signal ratio; also: % of control where 0% means no effect); conditions: ME-180 (cervical carcinoma) HRE-bla reporter, beta-lactamase ratio, CoCl2, 17 h; hits give high values
In short: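 qHTS titration; ME-180 HRE-bla cells; EC50 CoCl2 co-treatment, 17 h at 37 degrees Celsius; CCF4 dye, ex 405nm, em 460nm and 530nm; %Activity from ratio; AC50.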

[13] = target: Cytochrome P450 3A4 (Homo sapiens) (UniProt P08684); assay: qHTS Assay for Inhibitors and Substrates of Cytochrome P450 3A4 (AID 884; active = well fitted inhibition curve with a large enough effect; also: potency is read from the fitted curve at half-maximal effect; nearly all actives have a fitted effect of over 50% in size); conditions: recombinant CYP3A4, Luciferin-PPXE luminescence; series mostly up to 57.1 µM
In short: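 Luminescent readout of luciferin produced by CYP3A4 (20 nM) dealkylation of Luciferin-PPXE, 25 uM (its KM). NADPH-driven reaction ran 60 min at RT after 10 min compound preincubation; data scaled to 57 uM ketoconazole as 100% inhibition.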

Chain of Lysosomal acid glucosylceramidase (Homo sapiens) (P04062 whole entry, looked up): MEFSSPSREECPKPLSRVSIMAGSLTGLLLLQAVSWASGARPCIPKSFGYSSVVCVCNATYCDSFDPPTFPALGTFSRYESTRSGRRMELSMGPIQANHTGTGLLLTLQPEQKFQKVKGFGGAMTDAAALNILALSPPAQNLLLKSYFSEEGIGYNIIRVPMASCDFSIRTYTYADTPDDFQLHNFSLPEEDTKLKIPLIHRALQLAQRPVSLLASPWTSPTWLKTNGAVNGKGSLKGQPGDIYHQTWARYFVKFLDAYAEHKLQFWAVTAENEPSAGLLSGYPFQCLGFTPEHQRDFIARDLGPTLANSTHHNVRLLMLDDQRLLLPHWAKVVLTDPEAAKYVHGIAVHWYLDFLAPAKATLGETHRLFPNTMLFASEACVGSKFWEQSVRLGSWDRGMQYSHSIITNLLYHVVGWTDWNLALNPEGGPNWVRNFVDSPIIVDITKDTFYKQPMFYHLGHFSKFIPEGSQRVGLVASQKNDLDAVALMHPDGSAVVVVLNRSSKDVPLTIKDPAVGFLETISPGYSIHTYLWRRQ
Chain of Glucocorticoid receptor (Homo sapiens) (P04150 whole entry, looked up, the tested form may be a part): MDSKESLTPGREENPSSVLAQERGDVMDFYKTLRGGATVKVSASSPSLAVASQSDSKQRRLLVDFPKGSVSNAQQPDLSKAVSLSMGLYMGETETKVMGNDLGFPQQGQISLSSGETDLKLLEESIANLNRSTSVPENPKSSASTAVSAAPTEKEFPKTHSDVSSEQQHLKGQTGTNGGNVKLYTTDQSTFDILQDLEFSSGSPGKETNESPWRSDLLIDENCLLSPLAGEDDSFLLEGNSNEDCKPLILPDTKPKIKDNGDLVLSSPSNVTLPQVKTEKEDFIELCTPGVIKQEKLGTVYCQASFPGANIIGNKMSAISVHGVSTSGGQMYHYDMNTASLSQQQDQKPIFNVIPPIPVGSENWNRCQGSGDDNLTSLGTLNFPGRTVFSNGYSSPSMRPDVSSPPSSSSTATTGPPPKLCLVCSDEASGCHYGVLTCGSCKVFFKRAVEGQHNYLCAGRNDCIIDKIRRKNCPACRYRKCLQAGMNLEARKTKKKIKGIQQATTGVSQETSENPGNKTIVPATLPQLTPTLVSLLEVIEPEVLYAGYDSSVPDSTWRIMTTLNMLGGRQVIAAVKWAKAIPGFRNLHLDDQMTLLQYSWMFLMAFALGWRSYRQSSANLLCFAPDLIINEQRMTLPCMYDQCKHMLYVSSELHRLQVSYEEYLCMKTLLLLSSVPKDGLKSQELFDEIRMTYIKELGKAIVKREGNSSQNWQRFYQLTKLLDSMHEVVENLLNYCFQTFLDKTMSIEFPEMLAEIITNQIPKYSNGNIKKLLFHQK
Chain of Cytochrome P450 2C19 (Homo sapiens) (P33261 whole entry, looked up): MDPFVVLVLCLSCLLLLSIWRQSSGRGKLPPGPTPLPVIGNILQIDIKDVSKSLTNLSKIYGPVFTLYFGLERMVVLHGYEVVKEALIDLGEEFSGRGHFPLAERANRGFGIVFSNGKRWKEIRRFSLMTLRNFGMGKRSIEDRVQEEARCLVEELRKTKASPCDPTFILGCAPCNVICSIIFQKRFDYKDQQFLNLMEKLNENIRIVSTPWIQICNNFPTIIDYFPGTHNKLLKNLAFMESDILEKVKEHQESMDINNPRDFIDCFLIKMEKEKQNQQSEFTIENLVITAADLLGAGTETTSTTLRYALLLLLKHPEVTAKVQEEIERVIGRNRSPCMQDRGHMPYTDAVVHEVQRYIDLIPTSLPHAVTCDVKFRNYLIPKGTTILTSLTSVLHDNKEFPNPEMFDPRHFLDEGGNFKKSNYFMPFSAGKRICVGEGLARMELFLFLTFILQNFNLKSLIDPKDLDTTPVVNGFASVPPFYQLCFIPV
Chain of Cytochrome P450 2D6 (Homo sapiens) (P10635 whole entry, looked up): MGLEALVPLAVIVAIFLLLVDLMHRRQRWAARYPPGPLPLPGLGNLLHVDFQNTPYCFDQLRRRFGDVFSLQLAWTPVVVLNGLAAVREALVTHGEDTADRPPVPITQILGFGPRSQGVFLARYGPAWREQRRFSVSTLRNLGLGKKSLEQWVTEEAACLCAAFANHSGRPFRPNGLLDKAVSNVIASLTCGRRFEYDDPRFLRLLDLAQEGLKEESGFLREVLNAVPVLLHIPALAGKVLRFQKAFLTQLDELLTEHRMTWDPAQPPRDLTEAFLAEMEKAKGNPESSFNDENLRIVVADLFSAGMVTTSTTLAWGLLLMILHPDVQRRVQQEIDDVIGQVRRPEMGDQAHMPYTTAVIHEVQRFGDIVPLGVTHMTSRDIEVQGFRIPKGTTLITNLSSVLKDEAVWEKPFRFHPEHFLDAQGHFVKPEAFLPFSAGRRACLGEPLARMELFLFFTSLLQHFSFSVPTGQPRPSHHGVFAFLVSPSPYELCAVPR
Chain of 3',5'-cyclic-AMP phosphodiesterase 4B (Homo sapiens) (Q07343 whole entry, looked up): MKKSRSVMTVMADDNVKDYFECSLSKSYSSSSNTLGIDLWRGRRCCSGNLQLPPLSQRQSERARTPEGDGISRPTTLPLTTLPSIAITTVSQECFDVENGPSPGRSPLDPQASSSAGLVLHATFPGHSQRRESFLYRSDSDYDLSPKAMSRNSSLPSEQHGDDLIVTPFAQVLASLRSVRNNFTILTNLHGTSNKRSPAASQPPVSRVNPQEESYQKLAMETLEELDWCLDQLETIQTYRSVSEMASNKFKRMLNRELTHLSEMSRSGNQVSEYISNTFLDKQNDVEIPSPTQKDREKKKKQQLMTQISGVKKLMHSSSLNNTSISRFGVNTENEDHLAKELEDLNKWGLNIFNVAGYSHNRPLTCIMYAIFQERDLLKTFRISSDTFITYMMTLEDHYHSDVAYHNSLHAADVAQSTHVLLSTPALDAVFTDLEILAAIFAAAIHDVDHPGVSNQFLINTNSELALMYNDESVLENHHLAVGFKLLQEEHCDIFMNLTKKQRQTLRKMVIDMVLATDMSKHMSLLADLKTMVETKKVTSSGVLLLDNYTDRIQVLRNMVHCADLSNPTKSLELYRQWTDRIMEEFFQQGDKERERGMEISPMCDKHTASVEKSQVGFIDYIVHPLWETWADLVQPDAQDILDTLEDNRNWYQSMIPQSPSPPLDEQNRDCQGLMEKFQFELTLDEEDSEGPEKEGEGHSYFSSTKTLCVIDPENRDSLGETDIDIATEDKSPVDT
Chain of Cytochrome P450 1A2 (Homo sapiens) (P05177 whole entry, looked up): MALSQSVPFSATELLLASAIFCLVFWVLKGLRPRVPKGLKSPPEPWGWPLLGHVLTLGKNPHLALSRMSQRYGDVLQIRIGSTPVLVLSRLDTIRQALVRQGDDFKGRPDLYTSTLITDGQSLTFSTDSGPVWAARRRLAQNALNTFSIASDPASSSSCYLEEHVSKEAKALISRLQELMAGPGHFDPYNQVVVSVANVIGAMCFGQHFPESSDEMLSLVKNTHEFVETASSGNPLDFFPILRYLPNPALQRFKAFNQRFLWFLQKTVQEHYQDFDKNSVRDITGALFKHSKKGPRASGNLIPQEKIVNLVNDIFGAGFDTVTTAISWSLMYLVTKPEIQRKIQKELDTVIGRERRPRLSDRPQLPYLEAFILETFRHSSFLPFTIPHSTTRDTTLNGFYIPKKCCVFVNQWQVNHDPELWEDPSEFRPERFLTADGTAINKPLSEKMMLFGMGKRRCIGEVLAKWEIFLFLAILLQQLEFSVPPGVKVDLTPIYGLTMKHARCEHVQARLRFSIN
Chain of Cytochrome P450 3A4 (Homo sapiens) (P08684 whole entry, looked up): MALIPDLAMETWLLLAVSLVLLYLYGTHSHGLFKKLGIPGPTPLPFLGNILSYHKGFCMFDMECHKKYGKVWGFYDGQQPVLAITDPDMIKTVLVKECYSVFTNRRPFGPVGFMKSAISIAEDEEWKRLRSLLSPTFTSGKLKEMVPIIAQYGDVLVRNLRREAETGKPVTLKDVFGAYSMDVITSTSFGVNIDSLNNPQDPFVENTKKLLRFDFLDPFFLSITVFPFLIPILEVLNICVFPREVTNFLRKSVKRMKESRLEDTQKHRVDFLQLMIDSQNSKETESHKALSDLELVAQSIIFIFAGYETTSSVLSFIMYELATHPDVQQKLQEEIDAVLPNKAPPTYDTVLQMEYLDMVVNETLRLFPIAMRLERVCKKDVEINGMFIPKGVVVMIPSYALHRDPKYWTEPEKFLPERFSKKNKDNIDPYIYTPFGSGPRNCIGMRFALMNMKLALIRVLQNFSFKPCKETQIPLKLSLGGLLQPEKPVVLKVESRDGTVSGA

SMILES	Potency [1]	activity change, negative = inhibition [2]	Potency [3]	activity change, negative = inhibition [4]	activity, negative = inhibition [5]	Potency [6]	Potency [7]	activity change, negative = inhibition [8]	outcome [9]	activity change, negative = inhibition [3]	Potency [10]	Potency [11]	activation [12]	Potency [13]
COc1cc(CCN)c(OC)c(OC)c1	> 11.4 µM	7.8%	3.16 µM (active)	-9.45%	-3.83%	> 46 µM	> 9.22 µM	4.46% [at 11.4 µM]	inactive	–	–	–	–	–
N=C(N)n1cc(/C=N\N=C(N)N)cn1	> 11.4 µM	8.06%	–	8.05%	9.59%	> 46 µM	> 9.22 µM	6.38% [at 11.4 µM]	inactive	7.8% [at 2.29 µM]	inactive	–	–	–
O=C(O)CS(=O)(=O)C(c1ccccc1)c1ccccc1	> 11.4 µM	-6.22%	–	-2.65%	3.8%	> 46 µM	> 9.22 µM	1.62% [at 11.4 µM]	inactive	-15.7% [at 2.29 µM]	–	inactive	–	–
Oc1ccc(CCNCc2cc3c(cc2Br)OCO3)cc1	> 11.4 µM	-4.32%	1 µM (active)	-17%	9.31%	> 46 µM	> 9.22 µM	0.159% [at 11.4 µM]	inactive	–	0.316 µM (active)	5.01 µM (active)	-17.8%	–
CN(CCC(=O)O)C1=Nc2ccc(Cl)cc2C(c2ccccc2)=[N+]([O-])C1	> 11.4 µM	-5.9%	0.0631 µM (active)	13.9%	1.77%	> 46 µM	> 9.22 µM	1.43% [at 11.4 µM]	inactive	–	–	–	–	–
CN[C@H](Cc1ccccc1)c1cccc(OC)c1O	> 11.4 µM	4.57%	inactive	10.1%	-6.4%	> 46 µM	> 9.22 µM	1.41% [at 11.4 µM]	inactive	–	0.0398 µM (active)	2 µM (active)	–	–
COc1cc2c(cc1OC)[C@]13CC[N@+]4(C)CC5=CCO[C@H]6CC(=O)N2[C@@H]1[C@@H]6[C@@H]5C[C@]34O	> 11.4 µM	-12.3%	–	4.86%	-5.46%	> 46 µM	> 9.22 µM	1.38% [at 11.4 µM]	inactive	-11.4% [at 2.29 µM]	–	–	–	–
C[C@@]12CC[C@H](O[C@@H]3O[C@H](CO)[C@@H](O)[C@H](O)[C@@H]3O)C[C@@H]1CC[C@H]1[C@H]2CC[C@@]2(C)[C@@H](C3=CCOC3=O)CC[C@]12O	> 11.4 µM	-9.15%	inactive	2.85%	12.3%	> 46 µM	> 9.22 µM	8.37% [at 11.4 µM]	inactive	–	–	–	–	–
C[C@@H]1O[C@H](OC2[C@@H](O)[C@H](O)C(O)[C@H](O)[C@H]2O)[C@@H](N)C[C@@H]1N=C(N)C(=O)O (some centres undefined)	> 11.4 µM	-0.614%	–	8.22%	8.32%	> 46 µM	> 9.22 µM	1.04% [at 11.4 µM]	inactive	1.2% [at 2.29 µM]	–	–	3.06%	–
CN1C[C@H](C(=O)N[C@@]2(C)O[C@@]3(O)[C@H]4CCCN4C(=O)[C@@H](Cc4ccccc4)N3C2=O)C=C2c3cccc4[nH]cc(c34)C[C@@H]21	> 11.4 µM	2.32%	3.16 µM (active)	-0.805%	0.776%	> 46 µM	> 9.22 µM	-2.44% [at 11.4 µM]	inactive	–	–	–	–	–
Nc1nnnn1CCO	> 11.4 µM	7.2%	6.31 µM (active)	8%	12%	> 46 µM	> 9.22 µM	3.27% [at 11.4 µM]	inactive	–	–	–	12.2%	–
Nc1ccc(S(=O)(=O)c2ccc(NCN3C(=O)NC(=O)C(=O)C3=O)cc2)cc1	> 11.4 µM	-11.3%	inactive	14.2%	-4.49%	> 46 µM	> 9.22 µM	1.4% [at 11.4 µM]	inactive	–	–	inactive	–	2 µM (active)
